Compound activity (PubChem BioAssay)
DAX1 inh-1: DAX1 (NR0B1) inhibitors, primary screen, cell-based, HEK293, Gal4-DAX1, luciferase luminescence. HEK293 Gal4-DAX1 luciferase reporter. Nuclear receptor subfamily 0 group B member 1 (Homo sapiens), P51843. inhibition, % at 6.75 µM. hit rate 0.99% among 340,000;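 active = inhibition above the mean over all tested compounds plus 3 SD, cut at about 4.2% in these data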;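 also: inhibition shows as a rise in luminescence from relieved DAX1 repression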
Target sequence (P51843 207-470 limits assumed): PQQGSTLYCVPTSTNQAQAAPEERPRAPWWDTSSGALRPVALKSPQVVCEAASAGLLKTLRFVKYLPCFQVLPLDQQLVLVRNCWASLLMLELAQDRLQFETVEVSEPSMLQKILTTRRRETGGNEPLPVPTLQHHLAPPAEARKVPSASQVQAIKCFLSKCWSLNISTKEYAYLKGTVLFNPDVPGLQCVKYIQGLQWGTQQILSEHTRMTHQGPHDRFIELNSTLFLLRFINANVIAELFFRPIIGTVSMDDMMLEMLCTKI
hcDAF-12 act: H. contortus DAF-12 nuclear receptor activators, primary screen, cell-based, luminescence, HEK293, lit1-tk-luc reporter. HEK293 hcDAF-12 lit1-tk-luc reporter; 0% DMSO, 100% Δ7-dafachronic acid. activation, % at 6.8 µM. hit rate 1.4% among 370,000. AID 652067, 2013;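 active = activation above the mean of all tested compounds plus 3 SD, cut at about 5.5% in these data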
SMARCA2 activ: SMARCA2 (BRM) function activators, primary screen, cell-based, luminescence, high throughput | activation, % at 9.1 µM | hit rate 1% among 370,000 | MG213 cells, MMTV-luciferase reporter, dexamethasone, overnight; in the data active = activation above about 7.8%
ssDAF-12 act: S. stercoralis DAF-12 nuclear receptor activators, primary screen, cell-based, luminescence, HEK293, GRIP1 co-expression, lit1-tk-luc; Nuclear hormone receptor DAF-12 (Strongyloides stercoralis); HEK293 ssDAF-12/GRIP1 lit1-tk-luc reporter; % of 3 µM dafachronic acid response; activation, % at 6.8 µM; hit rate 1% among 370,000; AID 652126, 2013;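 active = activation above the mean over all tested compounds plus 3 SD, cut at about 0.9% in these data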
DAX1 inh-2: DAX1 (NR0B1) inhibitors on StAR promoter, primary screen, cell-based, luminescence, SF-1 (NR5A1), full-length DAX-1; hit rate 1.1% among 370,000; AID 652010, 2013; inhibition, % at 6.8 µM; HEK293T StAR-luciferase reporter, SF-1/DAX-1 repression relief;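 active = inhibition above the mean over all tested compounds plus 3 SD, cut at about 3.6% in these data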;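 also: higher inhibition means more luminescence from relief of DAX-1 repression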
hgDAF12 agonist: H. glycines DAF-12 receptor agonists, primary screen, cell-based, luminescence, HEK293, GAL4 fusion, UAS-luciferase | Nuclear hormone receptor DAF-12 (Heterodera glycines), GAL4 fusion | HEK293 GAL4-hgDAF12 UAS-luciferase reporter, agonist luminescence; normalized to butyrate control | activation, % at 6.8 µM | hit rate 1.8% among 370,000;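 active = activation above a cutoff set at the mean of all screened compounds plus 3 SD, cut at about 10% in these data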
Of the large screens only hits and unclear results are named; the others gave an inactive call. An excerpt weighted towards active compounds, which were near 4.8% of everything screened.

CC(=O)c1ccc(NC(=O)C[n+]2ccccc2)cc1	none
C=CCN1C(=O)c2n[nH]c(C(C)C)c2C1c1ccccc1 (stereo not given)	none (no result: DAX1 inh-1)
CC(S(=O)(=O)c1ccccc1)S(=O)(=O)c1ccccc1	DAX1 inh-1 5.0
Cn1cccc1C(=O)OCC(=O)NCc1ccc2c(c1)OCO2	none
C/C(CC(=O)Nc1cccc2c1CCCC2)=N\NC(=O)c1ccccc1N	none
O=C(CCl)NC1CCCCN(Cc2ccc(OC(F)(F)F)cc2)C1=O (stereo not given)	none (no result: DAX1 inh-1)
COc1cccc(N2CCN(CC(=O)NCc3c(F)cccc3F)CC2)c1	none (no result: DAX1 inh-1)
CS(=O)(=O)N1c2ccccc2C[C@H]1Cc1cc2ccccc2o1	none (no result: DAX1 inh-1, SMARCA2 activ, DAX1 inh-2)
O=C1Nc2ccc(F)cc2C12Nc1ccccc1-c1nnc(SCc3ccccc3)nc1O2 (stereo not given)	hcDAF-12 act 5.6
Cc1cc2c([nH]c3ccccc32)c(C)n1	none
COc1ccc(-c2csc(COC(=O)C(C)(C)C)n2)cc1	none
CC(C)(C)n1nnnc1C1c2ccccc2C(=O)N1CCc1c[nH]c2ccccc12 (stereo not given)	DAX1 inh-2 4.2 (no result: DAX1 inh-1)
O=C(N[C@H](C(=O)N1CCC[C@H]1C(=O)NC1CCCC1)C1CCCCC1)c1ccc(Cl)cc1Cl	none (no result: DAX1 inh-1)
C=CCn1c(-c2ccccc2OC)n[nH]c1=S	none
Cc1ccc(CSc2nnc(SCC(=O)N/N=C/c3ccc(C(=O)O)cc3)s2)cc1	DAX1 inh-1 4.3
COc1ccc(-c2cc(=O)oc3c(C)c(OCc4nn[nH]n4)ccc23)cc1	DAX1 inh-1 7.3
CCc1ccc(CCNC(=O)OC2CC3CC2[C@H]2CCCCN2C3)cc1 (stereo not given in full)	none (no result: DAX1 inh-1)
COc1cccc(NC(=O)C2(C)CCN2C(=O)CCc2ccc(Cl)cc2Cl)c1 (stereo not given)	ssDAF-12 act 1.6 (no result: DAX1 inh-1)
CC(C)C[C@H](NC(=O)c1cccs1)C(=O)N1CCC[C@H]1C(=O)NCc1ccccc1	none (no result: DAX1 inh-1)
CCCCN1CCN(C2=NC(=O)N(c3ccc(Br)cc3)C(=O)C2)CC1	none (no result: DAX1 inh-1)
Nc1c(C(=O)c2ccc(Cl)cc2)oc2ccccc12	ssDAF-12 act 1.8, hgDAF12 agonist 12
CCCOc1ccc(N2C(=O)CC(N3CCN(c4ccc([N+](=O)[O-])cc4)CC3)C2=O)cc1 (stereo not given)	DAX1 inh-1 5.2
Cn1cc(C=O)c2ccccc21	ssDAF-12 act 1.3
COc1cc(C2C(C#N)=C(N)Oc3cc4c(cc32)OCO4)cc(OC)c1OC (stereo not given)	DAX1 inh-2 4.4
CC(C)c1cc(C(=O)Nc2cc(Cl)ccc2O)no1	none
C=CCn1cnc2c(sc3nc(C)cc(C)c32)c1=O	none
O=C(NNS(=O)(=O)c1ccc(Br)cc1)c1csnn1	DAX1 inh-1 5.1
N/C(=N\OC(=O)COc1ccccc1)c1ccccn1	hgDAF12 agonist 11
O=C(NCc1ccccc1)C(c1ccncc1)n1c(=O)c(-c2ccco2)nc2ccccc21 (stereo not given)	none (no result: DAX1 inh-1)
O=[N+]([O-])c1ccc(NCCCN2CCC(C(O)(c3ccccc3)c3ccccc3)CC2)cc1	none (no result: DAX1 inh-1)
COc1ccc2nc(/C(C#N)=C\c3ccc(C(=O)O)cc3)[nH]c2c1	hgDAF12 agonist 12.8
O=C(Nc1cccc(C(F)(F)F)c1)O[C@@H]1CC[C@@]23CCCN2C(=O)CCC[C@H]3C1	none (no result: DAX1 inh-1, SMARCA2 activ, DAX1 inh-2)
COc1ccccc1CNC(=O)CSc1nnc2ccc(-c3cccnc3)nn12	DAX1 inh-1 4.4
COc1ccc(NC(=O)NC2CCN(S(=O)(=O)c3ccc(F)cc3)CC2)cc1OC	none (no result: DAX1 inh-1)
O=C(N/N=C/c1ccncc1)NC1CCCCC1	DAX1 inh-1 5.9
CCn1ncc(N(C)N)c(Cl)c1=O	ssDAF-12 act 1.1
CCn1c(SCC(=O)Nc2ccc(C(N)=O)cc2)nc2sc(C)c(C)c2c1=O	none (no result: DAX1 inh-1)
